Measured values from the supplement of paper PMC4188521.

What follows are targets tested with CCc1cnn2c(NCc3ccc[n+]([O-])c3)cc(N3CCCC[C@H]3CCO)nc12 [dinaciclib] (assay: cell viability remaining relative to DMSO control; higher = less cytotoxic (more viable cells)). Conditions: 100 nM; 24 h.
Outline: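 Remaining viability, expressed as a percentage of the DMSO control, compares luminescence in treated wells with that in DMSO-treated control wells. Solid tumour cell lines from commercial banks received 100 nM of the test compound for 24 hr, with final DMSO kept at ≤0.2%. Viability was read as ATP luminescence using CellTiter-Glo, and values are means from 2–6 plates run in triplicate wells.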

Q: How did the cell viability remaining turn out when SKMEL1 was run?
A: The cell viability remaining was 68.9%.

Q: MDAMB175VII was tested. Which cell viability remaining did it give?
A: The cell viability remaining was 36%.

Q: With BT20 as the target, how does the cell viability remaining read?
A: The cell viability remaining was 45.2%.

Q: Which cell viability remaining does the source give for SW1573 here?
A: Its cell viability remaining is 99%.

Q: EFO27 was tested. Which cell viability remaining did it give?
A: The cell viability remaining was 106%.

Q: How did the cell viability remaining turn out when CAOV3 was run?
A: The cell viability remaining was 42.2%.

Q: With SKOV3 as the target, how does the cell viability remaining read?
A: Its cell viability remaining is 81.1%.

Q: HCC44 was tested. Which cell viability remaining did it give?
A: The cell viability remaining was 85.8%.

Q: H522 was tested. Which cell viability remaining did it give?
A: Its cell viability remaining is 80.6%.

Q: Which cell viability remaining does the source give for H1944 here?
A: The cell viability remaining was 76.9%.

Q: For 2313287, which cell viability remaining is on record?
A: Its cell viability remaining is 65.6%.

Q: CAPAN2 was tested. Which cell viability remaining did it give?
A: Its cell viability remaining is 51.4%.

Q: Which cell viability remaining does the source give for HT144 here?
A: The cell viability remaining was 48.6%.

Q: H82 was tested. Which cell viability remaining did it give?
A: The cell viability remaining was 12.6%.

Q: For HEC50B, which cell viability remaining is on record?
A: The cell viability remaining was 83.4%.

Q: With ESS1 as the target, how does the cell viability remaining read?
A: The cell viability remaining was 73.5%.

Q: A2780 was tested. Which cell viability remaining did it give?
A: The cell viability remaining was 44.5%.

Q: How did the cell viability remaining turn out when ASPC1 was run?
A: The cell viability remaining was 93.6%.

Q: How did the cell viability remaining turn out when NCI-H2110 was run?
A: Its cell viability remaining is 56.9%.

Q: How did the cell viability remaining turn out when H28 was run?
A: Its cell viability remaining is 107%.

Q: How did the cell viability remaining turn out when NCI-H322 was run?
A: The cell viability remaining was 69.1%.

Q: For WM2664, which cell viability remaining is on record?
A: The cell viability remaining was 68.9%.

Q: For U87MG, which cell viability remaining is on record?
A: The cell viability remaining was 63%.

Q: Which cell viability remaining does the source give for RMUGS here?
A: Its cell viability remaining is 62%.

Q: With COV318 as the target, how does the cell viability remaining read?
A: Its cell viability remaining is 79.8%.

Q: Which cell viability remaining does the source give for SNU1 here?
A: The cell viability remaining was 50.8%.

Q: For SW620, which cell viability remaining is on record?
A: The cell viability remaining was 58.5%.

Q: Which cell viability remaining does the source give for GRM here?
A: The cell viability remaining was 47%.

Q: Which cell viability remaining does the source give for BT483 here?
A: The cell viability remaining was 83.9%.

Q: MFE296 was tested. Which cell viability remaining did it give?
A: Its cell viability remaining is 47.4%.

Q: How did the cell viability remaining turn out when 769P was run?
A: The cell viability remaining was 57.5%.

Q: Which cell viability remaining does the source give for SKUT1 here?
A: The cell viability remaining was 74.7%.

Q: With MDAMB453 as the target, how does the cell viability remaining read?
A: The cell viability remaining was 65.4%.

Q: How did the cell viability remaining turn out when H146 was run?
A: Its cell viability remaining is 86.5%.
